Laboratory results published in PubChem BioAssay (NCATS).
Records with an inconclusive call do not appear. Active and inactive are the calls of the source. The call rests on the fitted dose curve; in most records, active means well fitted inhibition curve with a large enough effect; inconclusive means small, poorly fitted or top-dose-only effect; inactive means no such curve, though single readings can be large or run the other way.
On the % scale 0 is the no-effect control and ±100 the full control effect; potency means the concentration at half of the fitted maximal effect.

These molecules were tested on Zika virus NS2B-NS3 protease (unlinked complex) (assay: Primary screen GU Rhodamine qHTS for Zika virus inhibitors: Unlinked NS2B-NS3 protease assay (AID 1347159; further: nearly all actives have a fitted effect of over 60% in size)). Settings: Recombinant ZIKV NS2B-NS3 protease, Rhodamine110 substrate fluorescence; series mostly up to 107 µM; activity change, negative = inhibition: at the top concentration.
Procedure, shortened: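 Enzyme 25 nM in Tris-HCl pH 8.0 + 0.01% Tween 20; compounds up to 114 microM, 15 min RT dark; + Rhod110 substrate 1.5 microM; read t0 and 15 min; delta fluorescence → % inhibition → 4-parameter Hill fit.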
In the case of COC1(CC(C)C)NC(=O)C(O)(Cc2ccccc2)NC1=O (centres undefined), the “activity change, negative = inhibition” value is reported as 8.01% (inactive).
C[C@H]1[C@H](C)CC[C@]2(C(=O)O)CC[C@]3(C(=O)O)C(=CCC4[C@@]5(C)CC[C@H](O[C@@H]6O[C@H](C)[C@@H](O)[C@H](O)[C@H]6O)C(C)(C)C5CC[C@]43C)[C@H]12 (some centres undefined) was tested, and the “activity change, negative = inhibition” value was 14.4% [at 32.5 µM] (inactive).
In the case of OC[C@H]1O[C@@H](n2cnc3c(NCc4ccc(O)cc4)ncnc32)[C@H](O)[C@@H]1O, the “activity change, negative = inhibition” value is reported as 54.7% (inactive).
With CC(=O)NCCCCn1c2c(c3ccccc31)C(=O)NCC2 the “activity change, negative = inhibition” value was -13.4% (inactive).
For CC1(CO)CC2C(O)C(=O)C3(CO)CC3(C)C2C1 (centres undefined), the “activity change, negative = inhibition” value was 0.372% (inactive).
In the case of CC(=O)O[C@@H]1[C@H](O[C@@H]2OC[C@](O)(CO)[C@H]2O)[C@@H](O[C@@H]2O[C@@H](C)[C@H](O)[C@@H](O)[C@H]2O)[C@H](OC(=O)[C@]23CCC(C)(C)C[C@H]2C2=CCC4[C@@]5(C)C[C@H](O)[C@H](O[C@@H]6O[C@H](C(=O)O)[C@@H](O)[C@H](O)[C@H]6O)[C@@](C)(C(=O)O)C5CC[C@@]4(C)[C@]2(C)CC3)O[C@@H]1C (some centres undefined), the “activity change, negative = inhibition” value is reported as 7.84% [at 32.5 µM] (inactive).
For C[C@@H]1O[C@@H](O[C@H]2[C@H](O)[C@@H](O)[C@H](OC[C@H]3O[C@@H](OC(=O)[C@]45CCC(C)(C)C[C@H]4C4=CCC6[C@@]7(C)C[C@H](O)[C@H](O[C@@H]8O[C@H](CO)[C@@H](O)[C@H](O)[C@H]8O)[C@@](C)(C(=O)O)C7CC[C@@]6(C)[C@]4(C)CC5)[C@H](O[C@@H]4O[C@H](CO)[C@@H](O)[C@H](O)[C@H]4O)[C@@H](O)[C@@H]3O)O[C@@H]2CO)[C@H](O)[C@H](O)[C@H]1O (some centres undefined), the activity change, negative = inhibition was -27.3% [at 19.1 µM] (inactive).
In the case of C=CC1C(O[C@@H]2O[C@H](CO)[C@@H](O)[C@H](O)[C@H]2O)OC=C(C(=O)OC)C1CC(=O)O (some centres undefined), the “activity change, negative = inhibition” value is reported as 20.6% [at 57.1 µM] (inactive).
In the case of COc1ccc([C@H]2Cc3cccc(O)c3C(=O)O2)cc1, the “activity change, negative = inhibition” value is reported as -9.27% (inactive).
CC1CC(=O)C2=C(O1)OC1(C)CCC3C(C)(C)C=CC(=O)C3(C)C1C2 (centres undefined) was tested, and the Potency was 28.2 µM (active).
For C[C@@H]1CC[C@]2(C(=O)O)CC[C@]3(C)C(=CCC4[C@]5(C)C(CC[C@]43C)C(C)(C)[C@@H](O)[C@H](O)[C@@H]5O)C2[C@]1(C)O (some centres undefined), the “activity change, negative = inhibition” value was 2.35% [at 57.1 µM] (inactive).
For CC1(C)C(O)CCC2(C)C1C(O)C=C1COC(=O)C12O (centres undefined), the “activity change, negative = inhibition” value was 24.2% (inactive).
With COc1cc([C@H]2OC[C@]3(OC(C)=O)[C@@H](c4ccc(O[C@@H]5O[C@H](CO)[C@@H](O)[C@H](O)[C@H]5O)c(OC)c4)OC[C@H]23)ccc1O the “activity change, negative = inhibition” value was 22.5% [at 32.5 µM] (inactive).
COc1ccc(C(=O)O[C@H]2CC(C)=CC[C@@]3(C)[C@@H](OC(C)=O)C[C@@](O)(C(C)C)[C@H]23)cc1 was tested, and the “activity change, negative = inhibition” value was -12.8% [at 57.1 µM] (inactive).
For CC(C)CC(=O)O[C@@H]1OC=C(CO[C@@H]2O[C@H](CO[C@@H]3O[C@H](CO)[C@@H](O)[C@H](O)[C@H]3O)[C@@H](O)[C@H](O)[C@H]2O)[C@H]2C[C@H](O)[C@@H](CO)[C@@H]12, the “activity change, negative = inhibition” value was 81.1% [at 32.5 µM] (inactive).
For C=C1C[C@]23C[C@H]1CC[C@H]2[C@@]12C=C[C@H](O)[C@@](C)(C(=O)O1)[C@H]2[C@@H]3C(=O)O, the “activity change, negative = inhibition” value was 11.2% (inactive).
With CC12CCC3c4ccc(O)cc4CCC3C1CCC2OC1OC(C(=O)O)C(O)C(O)C1O (centres undefined) the “activity change, negative = inhibition” value was 18% (inactive).
For C[C@@H]1O[C@@H](O[C@H]2[C@H](OC(=O)[C@]34CCC(C)(C)C[C@H]3C3=CCC5[C@@]6(C)C[C@H](O)[C@H](O[C@@H]7O[C@H](CO[C@@H]8OC[C@H](O)[C@H](O)[C@H]8O)[C@@H](O)[C@H](O)[C@H]7O)C(C)(C)C6CC[C@@]5(C)[C@]3(C)C[C@H]4O)OC[C@@H](O)[C@@H]2O)[C@H](O)[C@H](O[C@@H]2OC[C@](O)(CO)[C@H]2O)[C@H]1O[C@@H]1OC[C@H](O)[C@H](O[C@@H]2OC[C@@H](O)[C@H](O)[C@H]2O)[C@H]1O (some centres undefined), the activity change, negative = inhibition was 12.7% [at 19.1 µM] (inactive).
For CNC(=O)Nc1ccc(OC)c(NC(=O)NC(=O)c2cc(F)c(F)cc2Cl)c1, the “activity change, negative = inhibition” value was -19% (inactive).
For CC/C=C/CC1=C(CCCCCCCC(=O)O)CCC1=O, the “activity change, negative = inhibition” value was -19.5% (inactive).
With COc1cc(/C=C/C(=O)O[C@H]2[C@H](OC(=O)/C=C/c3cc(OC)c(O)c(OC)c3)O[C@H](CO[C@@H]3O[C@H](CO)[C@@H](O)[C@H](O)[C@H]3O)[C@@H](O)[C@@H]2O)ccc1O the “activity change, negative = inhibition” value was 11.8% [at 32.5 µM] (inactive).
With COC(=O)[C@H](CC1C=NC=N1)NCC12CC3CC(CC(C3)C1)C2 (some centres undefined) the “activity change, negative = inhibition” value was 50.5% (inactive).
With CCCCCCc1cccc(NC(=O)[C@H](N)CCP(=O)(O)O)c1 the “activity change, negative = inhibition” value was 0% [at 32.5 µM] (inactive).
For CCC[C@@H]1C[C@@H](C(=O)N[C@@H]([C@H]2O[C@H](SC)[C@H](OP(=O)(O)O)[C@@H](O)[C@H]2O)[C@H](C)Cl)N(C)C1, the “activity change, negative = inhibition” value was 1.3% [at 57.1 µM] (inactive).
OC[C@H]1O[C@@H](Oc2cc(O)cc(/C=C/c3ccc(O)cc3)c2)[C@H](O)[C@@H](O)[C@@H]1O was tested, and the “activity change, negative = inhibition” value was 1.54% (inactive).
With C/C=C1\[C@H](O[C@@H]2O[C@H](CO)[C@@H](O)[C@H](O)[C@H]2O)OC=C(C(=O)OC)[C@H]1CC(=O)OC the “activity change, negative = inhibition” value was 3.66% [at 57.1 µM] (inactive).
In the case of CC1(C)CC[C@]2(C(=O)O)CC[C@]3(C)C(=CCC4[C@@]5(C)C[C@H](O)[C@H](O[C@@H]6OC[C@H](O)[C@H](O)[C@H]6O)[C@@](C)(CO)C5CC[C@]43C)[C@@H]2C1 (some centres undefined), the “activity change, negative = inhibition” value is reported as -16.8% [at 32.5 µM] (inactive).
For N#CCc1ccc(O)cc1O[C@@H]1O[C@H](CO)[C@@H](O)[C@H](O)[C@H]1O, the “activity change, negative = inhibition” value was -18% (inactive).
In the case of Cn1ccnc1CCOC(c1cc2nccc(C(=O)O)c2[nH]1)c1ccccc1Cl (centres undefined), the “activity change, negative = inhibition” value is reported as 0% (inactive).
In the case of COc1c(C(CC(C)C)OC(C)=O)ccc(Oc2c(O)cc(C)cc2/C=C/C(C)=O)c1C(=O)O (centres undefined), the Potency is reported as 7.08 µM (active).
In the case of COc1cc(C2c3cc(O)c(OC)cc3CC(CO)C2CO)ccc1O (centres undefined), the “activity change, negative = inhibition” value is reported as -25.5% (inactive).
With OCc1ccccc1O[C@@H]1O[C@H](CO)[C@@H](O)[C@H](O)[C@H]1O the “activity change, negative = inhibition” value was -0.361% (inactive).
For C[C@@H]1CC[C@]2(C(=O)O)CC[C@]3(C(=O)O)C(=CCC4[C@@]5(C)CC[C@H](O[C@@H]6O[C@@H](C)[C@H](O[C@@H]7O[C@H](CO)[C@@H](O)[C@H](O)[C@H]7O)[C@@H](O)[C@H]6O)C(C)(C)C5CC[C@]43C)C2[C@H]1C (some centres undefined), the “activity change, negative = inhibition” value was 6.11% [at 32.5 µM] (inactive).
In the case of C=C1CC23CC1(O)CCC2C1=CC2OC(=O)C(C)(C2O)C1C3C(=O)O (centres undefined), the “activity change, negative = inhibition” value is reported as 24.6% (inactive).
In the case of Nc1nonc1C(=Nc1ccc(F)c(Cl)c1)NO, the “activity change, negative = inhibition” value is reported as 0% (inactive).
COc1cc(C2OCC3C(c4ccc(OC5OC(CO)C(O)C(O)C5O)c(OC)c4)OCC23)ccc1O (centres undefined) was tested, and the “activity change, negative = inhibition” value was 7.69% [at 57.1 µM] (inactive).
With CO[C@H]1C=C2C(CC[C@H](O[C@@H]3O[C@H](CO)[C@@H](O)[C@@H](O)[C@H]3O)C2(C)C)[C@]2(C)CC[C@]3(C)C([C@H](C)C(O)C(C=C(C)C)O[C@@H]4O[C@H](CO)[C@@H](O)[C@@H](O)[C@H]4O)CC[C@@]3(C)C12 (some centres undefined) the “activity change, negative = inhibition” value was 10.6% [at 32.5 µM] (inactive).
With CC1(C)C[C@H]2C3=CCC4[C@@]5(C)CC[C@H](O[C@H]6O[C@H](C(=O)O)[C@@H](O)[C@H](O)[C@H]6O[C@H]6O[C@H](CO)[C@@H](O)[C@H](O)[C@H]6O[C@@H]6O[C@H](CO)[C@@H](O)[C@H](O)[C@H]6O)[C@](C)(CO)C5CC[C@@]4(C)[C@]3(C)CC[C@@]2(C)[C@H](O[C@@H]2OC[C@H](O)[C@H](OC3O[C@H](CO)[C@@H](O)[C@H](O)[C@H]3O)[C@H]2O)[C@@H]1O (some centres undefined) the activity change, negative = inhibition was 6.08% [at 19.1 µM] (inactive).
With COC1=CC(=O)O[C@@H](/C=C/c2ccccc2)[C@@H]1O the “activity change, negative = inhibition” value was 11.7% (inactive).
